# Data: the supplement of paper PMC9446081
# ± gives the standard deviation of the averaged measurements.
# Key:
# Experiment in all cases: relative enzymatic activity vs untreated control (fraction); higher = less inhibition
# Details in all cases: 100 µM; incubation time: 2 h at 37 C
# DNA gyrase = tested on: DNA gyrase
# Method: (§1)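 In vitro enzymatic inhibition assays (ProFoldin kits) for 12 purified essential E. coli enzymes or complexes, each treated with 218 active antibacterial compounds at 100 µM for 2 h at 37°C. Read-outs were fluorescence or absorbance (phosphate detection, dye binding), converted to activity via standard curves and expressed relative to untreated DMSO controls.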
# DNA helicase = DNA helicase (UniProt P0ACB1)
# Method: as §1
# DNA ligase = DNA ligase (UniProt B1XA82)
# Method: as §1
# DNA polymerase = DNA polymerase (UniProt P10443)
# Method: as §1
# DNA primase = DNA primase (UniProt P0ABS7)
# Method: as §1
# GlmU = GlmU (UniProt A7ZTU1)
# Method: as §1
# Guanlyate kinase = Guanlyate kinase (UniProt Q0TBG1)
# Method: as §1
# MurA = MurA (UniProt Q3YX52)
# Method: as §1
# MurD = molecular target: T1, MurD (UniProt P14900)
# T1 sequence (whole entry): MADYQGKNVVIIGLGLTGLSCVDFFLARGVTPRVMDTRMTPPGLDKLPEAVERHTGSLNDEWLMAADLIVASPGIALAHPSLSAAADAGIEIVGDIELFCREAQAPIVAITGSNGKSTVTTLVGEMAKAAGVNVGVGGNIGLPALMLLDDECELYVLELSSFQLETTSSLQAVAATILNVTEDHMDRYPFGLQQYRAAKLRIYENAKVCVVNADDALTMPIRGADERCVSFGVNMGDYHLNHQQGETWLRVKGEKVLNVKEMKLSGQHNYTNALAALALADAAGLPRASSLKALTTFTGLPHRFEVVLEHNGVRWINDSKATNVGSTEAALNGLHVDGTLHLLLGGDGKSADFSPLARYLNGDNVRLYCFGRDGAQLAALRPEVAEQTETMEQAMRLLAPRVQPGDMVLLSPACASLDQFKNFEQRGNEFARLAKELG
# Method: as §1
# MurF = molecular target: T2, MurF (UniProt P11880)
# T2 sequence (whole entry): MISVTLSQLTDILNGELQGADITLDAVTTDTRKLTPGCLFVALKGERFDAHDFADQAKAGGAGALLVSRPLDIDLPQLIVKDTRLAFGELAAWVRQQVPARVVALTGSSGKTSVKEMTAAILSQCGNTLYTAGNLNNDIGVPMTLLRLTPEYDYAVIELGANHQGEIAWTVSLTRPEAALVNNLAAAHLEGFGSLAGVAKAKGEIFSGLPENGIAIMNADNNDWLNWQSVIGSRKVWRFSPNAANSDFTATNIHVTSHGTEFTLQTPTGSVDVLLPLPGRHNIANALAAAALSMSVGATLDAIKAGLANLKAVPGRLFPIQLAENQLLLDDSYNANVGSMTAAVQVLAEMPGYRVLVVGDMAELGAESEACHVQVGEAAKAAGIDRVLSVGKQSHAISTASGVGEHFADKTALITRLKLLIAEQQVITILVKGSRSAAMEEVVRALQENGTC
# Method: as §1
# RNA polymerase = tested on: RNA polymerase
# Method: as §1
# Chain of DNA helicase (P0ACB1 whole entry): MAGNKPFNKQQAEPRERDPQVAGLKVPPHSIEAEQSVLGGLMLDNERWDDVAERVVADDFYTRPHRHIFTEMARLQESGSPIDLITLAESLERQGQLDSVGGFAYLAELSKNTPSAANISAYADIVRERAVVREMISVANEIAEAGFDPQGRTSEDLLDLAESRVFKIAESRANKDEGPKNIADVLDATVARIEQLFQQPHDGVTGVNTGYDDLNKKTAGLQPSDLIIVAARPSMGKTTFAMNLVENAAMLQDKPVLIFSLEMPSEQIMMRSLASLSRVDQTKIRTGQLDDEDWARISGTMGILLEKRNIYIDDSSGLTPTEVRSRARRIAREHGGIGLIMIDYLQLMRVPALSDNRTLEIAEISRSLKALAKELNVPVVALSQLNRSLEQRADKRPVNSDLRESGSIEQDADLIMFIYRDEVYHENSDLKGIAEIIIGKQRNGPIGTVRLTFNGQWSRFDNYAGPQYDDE
# Chain of Guanlyate kinase (Q0TBG1 whole entry): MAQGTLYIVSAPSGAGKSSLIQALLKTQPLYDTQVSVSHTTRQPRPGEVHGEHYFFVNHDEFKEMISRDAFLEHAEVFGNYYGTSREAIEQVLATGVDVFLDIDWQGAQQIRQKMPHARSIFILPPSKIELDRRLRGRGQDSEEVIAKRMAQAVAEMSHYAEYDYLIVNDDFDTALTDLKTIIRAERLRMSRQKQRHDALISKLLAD
# Chain of DNA polymerase (P10443 whole entry): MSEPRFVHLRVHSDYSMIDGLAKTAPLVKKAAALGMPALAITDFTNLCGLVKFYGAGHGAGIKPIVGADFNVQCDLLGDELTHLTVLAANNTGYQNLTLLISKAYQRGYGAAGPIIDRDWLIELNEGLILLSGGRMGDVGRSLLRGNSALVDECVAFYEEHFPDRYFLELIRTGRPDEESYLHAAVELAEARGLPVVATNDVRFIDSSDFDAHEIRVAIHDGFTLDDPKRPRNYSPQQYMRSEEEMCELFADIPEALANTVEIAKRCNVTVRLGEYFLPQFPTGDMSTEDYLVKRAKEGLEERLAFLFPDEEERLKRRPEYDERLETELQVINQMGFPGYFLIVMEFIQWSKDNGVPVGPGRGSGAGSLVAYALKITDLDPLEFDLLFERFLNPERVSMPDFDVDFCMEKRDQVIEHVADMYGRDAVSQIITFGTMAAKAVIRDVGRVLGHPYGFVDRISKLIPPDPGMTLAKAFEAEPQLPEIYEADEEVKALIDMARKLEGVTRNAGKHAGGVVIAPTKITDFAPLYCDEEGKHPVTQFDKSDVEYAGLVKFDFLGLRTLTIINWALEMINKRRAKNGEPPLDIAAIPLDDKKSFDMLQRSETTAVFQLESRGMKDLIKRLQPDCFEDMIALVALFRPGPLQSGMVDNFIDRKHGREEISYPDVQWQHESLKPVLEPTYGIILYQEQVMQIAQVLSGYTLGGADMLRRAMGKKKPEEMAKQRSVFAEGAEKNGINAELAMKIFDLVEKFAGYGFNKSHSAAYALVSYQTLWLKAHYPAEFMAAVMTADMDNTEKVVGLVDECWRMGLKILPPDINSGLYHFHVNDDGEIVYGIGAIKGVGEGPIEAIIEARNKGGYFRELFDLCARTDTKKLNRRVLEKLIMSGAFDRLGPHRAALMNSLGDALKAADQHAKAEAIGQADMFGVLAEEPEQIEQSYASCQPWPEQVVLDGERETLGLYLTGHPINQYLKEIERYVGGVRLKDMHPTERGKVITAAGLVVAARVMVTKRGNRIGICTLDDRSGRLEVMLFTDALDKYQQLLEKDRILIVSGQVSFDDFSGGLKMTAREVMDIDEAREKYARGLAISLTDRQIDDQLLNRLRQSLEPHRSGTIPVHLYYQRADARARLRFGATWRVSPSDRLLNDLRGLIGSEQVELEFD
# Chain of GlmU (A7ZTU1 whole entry, looked up): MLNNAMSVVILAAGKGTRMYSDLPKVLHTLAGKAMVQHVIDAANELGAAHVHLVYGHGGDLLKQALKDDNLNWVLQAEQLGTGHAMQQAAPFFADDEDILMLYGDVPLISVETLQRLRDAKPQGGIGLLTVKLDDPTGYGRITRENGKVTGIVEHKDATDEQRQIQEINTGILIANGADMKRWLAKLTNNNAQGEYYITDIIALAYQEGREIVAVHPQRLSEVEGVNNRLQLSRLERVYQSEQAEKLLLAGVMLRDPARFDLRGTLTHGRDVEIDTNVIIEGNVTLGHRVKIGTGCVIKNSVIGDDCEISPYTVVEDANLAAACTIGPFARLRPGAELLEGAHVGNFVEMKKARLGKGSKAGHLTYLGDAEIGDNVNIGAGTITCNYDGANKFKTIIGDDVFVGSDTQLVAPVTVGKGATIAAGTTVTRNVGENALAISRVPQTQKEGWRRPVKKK
# Chain of DNA ligase (B1XA82 whole entry): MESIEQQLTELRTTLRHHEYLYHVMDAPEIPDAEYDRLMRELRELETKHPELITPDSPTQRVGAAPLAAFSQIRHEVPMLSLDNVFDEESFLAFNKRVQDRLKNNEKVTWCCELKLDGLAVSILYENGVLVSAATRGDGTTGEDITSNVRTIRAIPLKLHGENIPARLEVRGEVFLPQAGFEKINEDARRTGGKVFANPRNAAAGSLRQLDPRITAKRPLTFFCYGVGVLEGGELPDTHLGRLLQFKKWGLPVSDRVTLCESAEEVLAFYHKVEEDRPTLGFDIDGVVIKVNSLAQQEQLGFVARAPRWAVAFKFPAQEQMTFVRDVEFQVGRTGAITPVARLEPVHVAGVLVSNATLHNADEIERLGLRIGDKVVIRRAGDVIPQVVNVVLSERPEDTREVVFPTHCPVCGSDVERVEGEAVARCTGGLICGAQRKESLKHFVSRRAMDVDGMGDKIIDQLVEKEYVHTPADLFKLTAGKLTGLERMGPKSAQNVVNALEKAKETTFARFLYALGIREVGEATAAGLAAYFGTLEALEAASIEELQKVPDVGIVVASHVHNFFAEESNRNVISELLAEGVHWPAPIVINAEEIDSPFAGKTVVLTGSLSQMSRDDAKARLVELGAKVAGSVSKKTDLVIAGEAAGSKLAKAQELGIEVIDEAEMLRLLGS
# Chain of MurA (Q3YX52 whole entry): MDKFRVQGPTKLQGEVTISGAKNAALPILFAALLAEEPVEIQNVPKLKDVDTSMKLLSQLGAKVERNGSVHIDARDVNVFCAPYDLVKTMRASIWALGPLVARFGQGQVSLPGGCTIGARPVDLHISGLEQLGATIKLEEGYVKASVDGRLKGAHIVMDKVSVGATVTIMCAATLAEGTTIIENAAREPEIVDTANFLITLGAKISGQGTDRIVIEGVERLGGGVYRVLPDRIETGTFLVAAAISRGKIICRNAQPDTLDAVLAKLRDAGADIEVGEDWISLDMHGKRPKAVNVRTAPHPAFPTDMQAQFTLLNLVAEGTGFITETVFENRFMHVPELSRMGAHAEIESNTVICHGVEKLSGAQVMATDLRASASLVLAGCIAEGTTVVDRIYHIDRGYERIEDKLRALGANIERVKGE
# Chain of DNA primase (P0ABS7 whole entry): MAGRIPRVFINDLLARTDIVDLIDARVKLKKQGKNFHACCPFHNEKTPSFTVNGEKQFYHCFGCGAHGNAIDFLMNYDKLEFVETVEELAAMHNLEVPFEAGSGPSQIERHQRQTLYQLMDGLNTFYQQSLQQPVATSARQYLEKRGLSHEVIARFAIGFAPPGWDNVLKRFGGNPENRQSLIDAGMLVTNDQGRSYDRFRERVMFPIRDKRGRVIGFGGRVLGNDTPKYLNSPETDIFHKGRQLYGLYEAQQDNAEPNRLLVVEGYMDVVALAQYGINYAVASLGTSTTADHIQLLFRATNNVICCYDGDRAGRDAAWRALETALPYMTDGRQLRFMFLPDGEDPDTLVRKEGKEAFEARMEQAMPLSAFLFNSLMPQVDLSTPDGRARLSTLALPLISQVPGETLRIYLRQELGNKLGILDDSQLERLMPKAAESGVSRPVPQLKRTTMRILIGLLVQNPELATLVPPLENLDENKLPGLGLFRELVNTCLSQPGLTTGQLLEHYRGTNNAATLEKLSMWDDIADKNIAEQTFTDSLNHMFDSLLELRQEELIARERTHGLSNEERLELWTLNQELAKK
SMILES,relative enzymatic activity (DNA gyrase),relative enzymatic activity (DNA helicase),relative enzymatic activity (DNA ligase),relative enzymatic activity (DNA polymerase),relative enzymatic activity (DNA primase),relative enzymatic activity (GlmU),relative enzymatic activity (Guanlyate kinase),relative enzymatic activity (MurA),relative enzymatic activity (MurD),relative enzymatic activity (MurF),relative enzymatic activity (RNA polymerase)
CON=C(C(=O)NC1C(=O)N2C(C(=O)[O-])=C(COC(C)=O)CSC12)c1csc(N)n1.[Na+] (stereo not given),0.696 ± 0.52,0.4103 ± 0.0017,0.569 ± 0.58,1.11 ± 0.28,0.68 ± 0.16,0.914 ± 0.13,1.04 ± 0.053,0.0697 ± 0.016,0.575 ± 0.37,0.939 ± 0.19,0.608 ± 0.48
CO/N=C(\C(=O)N[C@@H]1C(=O)N2C(C(=O)O)=C(CSc3nnnn3C)CS[C@H]12)c1csc(N)n1,1.08 ± 0.03,0.544 ± 0.23,0.749 ± 0.049,1.15 ± 0.25,0.827 ± 0.017,1.09 ± 0.046,0.883 ± 0.091,0.157 ± 0.032,0.611 ± 0.42,1.16 ± 0.11,0.8391 ± 0.00096
CCn1cc(C(=O)O)c(=O)c2cnc(N3CCNCC3)nc21,0.262 ± 0.12,0.533 ± 0.057,0.92 ± 0.084,1.16 ± 0.2,0.876 ± 0.015,0.94 ± 0.024,0.891 ± 0.16,0.865 ± 0.047,0.583 ± 0.38,1.136 ± 0.011,0.83 ± 0.027
CC[C@@H]1OC(=O)[C@H](C)[C@@H](O[C@H]2C[C@@](C)(OC)[C@@H](O)[C@H](C)O2)[C@H](C)[C@@H](O[C@@H]2O[C@H](C)C[C@H](N(C)C)[C@H]2O)[C@](C)(O)C[C@@H](C)/C(=N\OCOCCOC)[C@H](C)[C@@H](O)[C@]1(C)O,0.682 ± 0.5,0.568 ± 0.081,0.8031 ± 0.0034,0.48 ± 0.67,0.8559 ± 0.0026,0.895 ± 0.076,0.922 ± 0.026,0.852 ± 0.19,0.583 ± 0.4,1.12 ± 0.015,0.884 ± 0.17
COC1=C(N)C(=O)c2nc(-c3nc(C(=O)O)c(C)c(-c4ccc(OC)c(OC)c4O)c3N)ccc2C1=O,0.611 ± 0.34,0.19 ± 0.014,0.732 ± 0.11,1.03 ± 0.48,0.602 ± 0.05,0.789 ± 0.23,0.6758 ± 0.0058,0.072 ± 0.019,0.596 ± 0.39,1 ± 0.23,0.291 ± 0.026
CO/N=C(\C(=O)N[C@@H]1C(=O)N2C(C(=O)O)=C(C[n+]3ccn4ncccc43)CS[C@H]12)c1nsc(N)n1,0.675 ± 0.49,0.625 ± 0.3,0.891 ± 0.17,1.14 ± 0.26,0.77 ± 0.018,0.999 ± 0.0029,0.949 ± 0.069,0.305 ± 0.13,0.591 ± 0.38,0.909 ± 0.24,0.8278 ± 0.0046
O=c1[nH]c(=O)n([C@@H]2C[C@@H](O)[C@@H](CO)O2)cc1F,1.07 ± 0.043,0.591 ± 0.15,0.947 ± 0.062,0.708 ± 0.44,0.873 ± 0.022,1.03 ± 0.065,0.967 ± 0.1,0.74 ± 0.18,0.604 ± 0.39,1.01 ± 0.22,0.834 ± 0.019
O=C([O-])CCC(=O)OCC(NC(=O)C(Cl)Cl)C(O)c1ccc([N+](=O)[O-])cc1.[Na+] (stereo not given),1.05 ± 0.13,0.463 ± 0.053,0.965 ± 0.047,1.27 ± 0.34,0.718 ± 0.2,1.02 ± 0.042,1.025 ± 0.0099,0.872 ± 0.038,0.578 ± 0.37,0.957 ± 0.19,0.838 ± 0.064
Cl.NC1CCN(c2c(F)cc3c(=O)c(C(=O)O)cn(C4CC4)c3c2Cl)C1 (stereo not given),0.213 ± 0.3,0.622 ± 0.2,0.994 ± 0.13,1.08 ± 0.17,0.872 ± 0.014,0.974 ± 0.019,0.92 ± 0.21,0.73669 ± 0.0002,0.606 ± 0.42,0.977 ± 0.24,0.809 ± 0.07
COC1(NC(=O)CSCC#N)C(=O)N2C(C(=O)[O-])=C(CSc3nnnn3C)CSC21.[Na+] (stereo not given),0.762 ± 0.27,0.259 ± 0.32,1.42 ± 0.28,1.16 ± 0.3,0.669 ± 0.18,1.12 ± 0.035,0.746 ± 0.076,0.167 ± 0.022,0.706 ± 0.47,1.01 ± 0.2,0.839 ± 0.031
O=c1[nH]c(=O)n([C@H]2C[C@H](O)[C@@H](CO)O2)cc1F,0.574 ± 0.53,0.629 ± 0.23,0.789 ± 0.18,1.15 ± 0.27,0.8368 ± 0.0026,0.979 ± 0.066,0.927 ± 0.06,0.762 ± 0.13,0.584 ± 0.38,0.953 ± 0.23,0.7944 ± 0.0043
CC1COc2c(N3CCN(C)CC3)c(F)cc3c(=O)c(C(=O)O)cn1c23 (stereo not given),0.0425 ± 0.06,0.698 ± 0.077,1.39 ± 0.046,1.3 ± 0.35,0.722 ± 0.2,1.1 ± 0.2,0.937 ± 0.12,0.757 ± 0.05,0.584 ± 0.4,0.976 ± 0.2,1.16 ± 0.38
CCn1cc(C(=O)O)c(=O)c2cc(F)c(N3CCNCC3)nc21,0.00427 ± 0.006,0.582 ± 0.19,1.03 ± 0.25,0.579 ± 0.52,0.684 ± 0.19,1 ± 0.017,0.761 ± 0.07,0.839 ± 0.13,0.573 ± 0.39,0.982 ± 0.23,0.833 ± 0.03
CC[C@@H](C)CCCCC(=O)N[C@@H](CCN)C(=O)N[C@H](C(=O)N[C@@H](CCN)C(=O)N[C@H]1CCNC(=O)[C@H]([C@@H](C)O)NC(=O)[C@H](CCN)NC(=O)[C@H](CCN)NC(=O)[C@H](CC(C)C)NC(=O)[C@@H](Cc2ccccc2)NC(=O)[C@@H](CCN)NC1=O)[C@@H](C)O,1.66 ± 0.37,0.0939 ± 0.022,0.701 ± 0.47,0.34 ± 0.059,0.616 ± 0.13,1.11 ± 0.016,0.449 ± 0.055,0.646 ± 0.21,0.674 ± 0.44,0.991 ± 0.22,0.46 ± 0.03
COc1cc2c(cc1OC)C(=O)C(CC1CCN(Cc3ccccc3)CC1)C2.Cl (stereo not given),0.363 ± 0.072,0.802 ± 0.32,1.19 ± 0.057,1.18 ± 0.28,0.713 ± 0.2,0.766 ± 0.067,0.892 ± 0.1,0.486 ± 0.059,0.456 ± 0.32,0.934 ± 0.17,0.85 ± 0.011
